Assay results: PubChem BioAssay (Tox21)
Records with an inconclusive call do not appear. A call without a number means that no potency is given here. The source made the active and inactive calls. Unless noted, calls follow the shape of the dose curve; as a rule, active = well fitted curve in the direction sought with a large enough effect in the repeat runs; inconclusive = weak or mixed curves; inactive = no such curve, though single readings can be large; an effect the other way counts as inactive or inconclusive.

How the values were obtained:
[1] = qHTS assay to identify small molecule agonists of the estrogen related receptor (ERR) signaling pathway (AID 1224820)
How it was run: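 Luminescence readout (One-Glo, 30 min RT) from NTP-supplied ERR cell line exposed to compounds for 18 h at 37 C. Cells seeded 2,000 per well and pre-incubated 6 h before pin-tool compound transfer.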

[2] = test system: estrogen-related receptor alpha (ERRalpha) with PGC-1alpha coactivator, human; test: qHTS assay to identify small molecule antagonists of the estrogen related receptor signaling pathway with the pleiotropic PPARgamma coactivator (PGC) (AID 1224821; calls by dose curve; also: nearly all actives have a fitted effect of over 50% in size; also: potency is read from the fitted curve at half-maximal effect)
How it was run: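 PGC/ERR reporter cells; 6 h pre-incubation 37 C/5% CO2; pin-tool compound in DMSO, 18 h 37 C; One-Glo added, 30 min RT; luminescence read. qHTS antagonist mode.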

[3] = qHTS assay to identify small molecule antagonists of the estrogen related receptor (ERR) signaling pathway from Tox21 library - cell viability counter screen (AID 1224834); also: potency is read from the fitted curve at half-maximal effect; nearly all actives have a fitted effect of over 30% in size
How it was run: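 Multiplexed viability counter screen in ERR cells: 17.5 h compound exposure at 37 C, CellTiter-Fluor added, 30 min at 37 C/5% CO2, fluorescence read.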

[4] = molecular target: Luciferin 4-monooxygenase (Photinus pyralis) (UniProt P08659); test: qHTS assay to identify small molecule inhibitors of firefly luciferase (AID 1224835); also: series mostly up to about 120 µM; nearly all actives have a fitted effect of over 25% in size
How it was run: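 Inhibition of purified Photinus luciferase is measured by luminescence. Substrate levels (D-luciferin, ATP) sit at their KM values. Each compound is tested in a concentration series.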

[5] = qHTS assay to identify small molecule agonists of the constitutive androstane receptor (CAR) signaling pathway - cell viability counter screen (AID 1224836); also: series mostly up to about 92 µM; nearly all actives have a fitted effect of over 45% in size
How it was run: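 Using CellTiter-Fluor, viability of HepG2 cells harbouring hCAR and CYP2B6-2.2kb was measured following 23 h incubation with a 15-concentration compound series plus PK11195 (0.75 uM final).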

[6] = molecular target: Nuclear receptor subfamily 1 group I member 3 (Homo sapiens) (UniProt Q14994); test: qHTS assay to identify small molecule antagonists of the constitutive androstane receptor (CAR) signaling pathway (AID 1224838);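 also: HepG2 cells stably expressing hCAR with CYP2B6 luciferase reporter stimulated by CITCO; nearly all actives have a fitted effect of over 40% in size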
How it was run: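 Read-out: ONE-Glo luciferase luminescence after 30 min at room temperature. HepG2-CYP2B6-hCAR double-stable cells, compounds in 15-point titration plus 50 nM CITCO final, 24 h at 37 C/5% CO2.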

[7] = molecular target: Nuclear receptor subfamily 1 group I member 3 (Homo sapiens) (UniProt Q14994); test: qHTS assay to identify small molecule agonists of the constitutive androstane receptor (CAR) signaling pathway (AID 1224839);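 also: HepG2 cells stably carrying human CAR and a CYP2B6 luciferase reporter; series mostly up to about 92 µM; nearly all actives have a fitted effect of over 15% in size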
How it was run: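 Double-stable HepG2 cells (hCAR, CYP2B6-2.2kb) seeded 4 h before compound addition. Exposure 24 h with 0.75 uM PK11195 final. Luciferase detected by ONE-Glo.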

[8] = qHTS assay to identify small molecule antagonists of the estrogen related receptor signaling pathway with the pleiotropic PPARgamma coactivator (PGC) from Tox21 10K library - cell viability counter screen (AID 1224840; active = well fitted cell-killing curve with a large enough effect in the repeat runs, not every such curve was filed as active; also: potency is read from the fitted curve at half-maximal effect; nearly all actives have a fitted effect of over 40% in size)
How it was run: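 Fluorescence read-out of CellTiter-Fluor viability reagent, added after cells had been exposed to compound in DMSO for 17.5 h at 37 C; 30 min development at 37 C/5% CO2. Cells: PGC/ERR line, 2,000/well.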

[9] = qHTS assay to identify small molecule antagonists of the estrogen related receptor signaling pathway with the pleiotropic PPARgamma coactivator (PGC) from Tox21 10K library (AID 1224841; call rule not given here; also: potency is read from the fitted curve at half-maximal effect; actives are mostly falling curves and most rising ones were filed inactive; nearly all actives have a fitted effect of over 50% in size)
How it was run: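 Luminescence read-out (One-Glo luciferase reagent, 30 min at room temperature) from PGC/ERR cells exposed to DMSO-dissolved test compounds for 18 h at 37 C; cells, 2,000 per well, had been preincubated 6 h before compound transfer.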

[10] = qHTS assay to identify small molecule agonists of the estrogen related receptor signaling pathway with the pleiotropic PPARgamma coactivator (PGC) from Tox21 10K library (AID 1224842); also: nearly all actives have a fitted effect of over 15% in size
How it was run: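 Luminescence from One-Glo (30 min, room temperature) measured after PGC/ERR cells had 18 h at 37 C with pinned compound (23 nL in DMSO). Cells had been seeded at 2,000 per well and pre-incubated 6 h.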

[11] = molecular target: Thyrotropin receptor (Homo sapiens) (UniProt P16473); test: qHTS assay to identify small molecule agonists of the thyroid stimulating hormone receptor (TSHR) signaling pathway (AID 1224843; calls by dose curve; also: nearly all actives have a fitted effect of over 45% in size)
How it was run: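 A cell-based cAMP HTRF format was run in TSHR-transfected HEK293 cells, 800 per well. Treatment: 30 min, room temperature. Detection: 1 h with labelled cAMP and anti-cAMP cryptate. Concentration-response over 15 points, three replicates.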

[12] = qHTS assay to identify small molecule agonists of the hypoxia (HIF-1) signaling pathway - cell viability counter screen (AID 1224844; calls by dose curve; also: potency is read from the fitted curve at half-maximal effect; nearly all actives have a fitted effect of over 50% in size)
How it was run: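 CellTiter-Glo luminescence read-out, 30 min RT, taken in the same wells as the beta-lactamase HRE reporter assay; HRE-bla ME-180 cells, 0.5% dialyzed FBS, 17 hr compound treatment at 37C, 5% CO2.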

[13] = qHTS assay to identify small molecule agonists of H2AX (AID 1224845; active = well fitted activation curve with a large enough effect in the signal ratio in the repeat runs, not every such curve was filed as active; the % refers to the signal ratio)
How it was run: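 Phospho-H2AX Ser139 measured by HTRF (ex 320 nm; em 665 and 620 nm) after 24 hr antibody incubation. Compounds, 15 concentrations, 0.76% DMSO, were applied to CHO-K1 cells for 3hr at 37C before lysis.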

[14] = qHTS assay to identify small molecule agonists of the estrogen related receptor signaling pathway with the pleiotropic PPARgamma coactivator (PGC) (AID 1224823)
How it was run: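 Luminescence readout (One-Glo, 30 min RT) from PGC/ERR cell line treated 18 h at 37 C with pin-tool-delivered DMSO compound solutions; cells plated 6 h before dosing. Quantitative HTS format.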

[15] = qHTS assay to identify small molecule antagonists of the estrogen related receptor signaling pathway with the pleiotropic PPARgamma coactivator (PGC) cell viability counter screen (AID 1224822; also: potency is read from the fitted curve at half-maximal effect)
How it was run: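 Fluorescence read-out of CellTiter-Fluor after 30 min at 37 C; PGC/ERR cells, 2,000 per well, had been exposed to DMSO-dissolved compounds for 17.5 h following a 6 h pre-incubation.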

Nuclear receptor subfamily 1 group I member 3 (Homo sapiens), sequence (Q14994 whole entry, looked up): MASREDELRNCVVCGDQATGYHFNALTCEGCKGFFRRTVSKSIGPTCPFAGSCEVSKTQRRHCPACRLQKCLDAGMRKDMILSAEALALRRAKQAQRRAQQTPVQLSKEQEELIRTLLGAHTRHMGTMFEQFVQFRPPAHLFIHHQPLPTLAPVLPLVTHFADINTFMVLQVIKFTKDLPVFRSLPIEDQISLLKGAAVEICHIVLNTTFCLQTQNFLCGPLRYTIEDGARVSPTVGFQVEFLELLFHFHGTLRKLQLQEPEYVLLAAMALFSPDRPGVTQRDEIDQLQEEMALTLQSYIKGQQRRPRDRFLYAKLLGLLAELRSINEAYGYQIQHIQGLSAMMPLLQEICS
Thyrotropin receptor (Homo sapiens), sequence (P16473 whole entry, looked up): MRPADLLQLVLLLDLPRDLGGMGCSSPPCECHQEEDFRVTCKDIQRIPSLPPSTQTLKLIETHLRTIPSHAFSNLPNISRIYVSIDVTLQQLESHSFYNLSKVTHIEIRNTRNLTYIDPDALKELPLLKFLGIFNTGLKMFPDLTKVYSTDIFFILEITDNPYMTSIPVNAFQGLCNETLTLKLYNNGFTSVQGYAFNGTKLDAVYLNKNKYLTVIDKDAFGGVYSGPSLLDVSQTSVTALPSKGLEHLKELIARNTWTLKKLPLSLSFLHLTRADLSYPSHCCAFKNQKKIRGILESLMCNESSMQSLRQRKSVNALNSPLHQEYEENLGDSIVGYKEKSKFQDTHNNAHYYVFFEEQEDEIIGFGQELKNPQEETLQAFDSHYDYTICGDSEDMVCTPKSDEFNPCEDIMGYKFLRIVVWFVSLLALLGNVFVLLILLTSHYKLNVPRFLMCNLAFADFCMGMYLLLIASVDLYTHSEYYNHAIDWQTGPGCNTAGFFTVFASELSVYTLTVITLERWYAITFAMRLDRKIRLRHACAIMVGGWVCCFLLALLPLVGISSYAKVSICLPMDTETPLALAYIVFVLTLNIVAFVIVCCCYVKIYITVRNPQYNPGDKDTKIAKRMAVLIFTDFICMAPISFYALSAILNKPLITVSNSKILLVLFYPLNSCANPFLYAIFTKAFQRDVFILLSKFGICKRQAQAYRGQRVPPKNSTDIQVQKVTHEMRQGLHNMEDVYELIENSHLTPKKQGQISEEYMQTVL
Luciferin 4-monooxygenase (Photinus pyralis), sequence (P08659 whole entry, looked up): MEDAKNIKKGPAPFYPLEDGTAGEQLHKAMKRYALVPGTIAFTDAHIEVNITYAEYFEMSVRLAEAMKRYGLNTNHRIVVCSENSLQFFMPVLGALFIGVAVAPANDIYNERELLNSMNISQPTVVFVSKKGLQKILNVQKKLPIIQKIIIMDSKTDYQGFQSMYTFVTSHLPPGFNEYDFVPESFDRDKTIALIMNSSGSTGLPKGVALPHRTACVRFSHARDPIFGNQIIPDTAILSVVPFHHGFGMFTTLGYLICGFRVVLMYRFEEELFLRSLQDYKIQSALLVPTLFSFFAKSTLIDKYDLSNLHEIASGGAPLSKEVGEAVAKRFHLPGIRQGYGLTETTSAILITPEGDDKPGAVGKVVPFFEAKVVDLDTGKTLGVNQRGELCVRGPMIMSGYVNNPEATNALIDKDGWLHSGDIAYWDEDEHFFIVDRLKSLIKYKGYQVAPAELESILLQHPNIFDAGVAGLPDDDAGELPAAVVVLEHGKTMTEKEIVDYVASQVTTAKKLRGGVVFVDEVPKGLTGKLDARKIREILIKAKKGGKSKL

## CN1CCN(CCCN2c3ccccc3Sc3ccc(C(F)(F)F)cc32)CC1
[1]
  Potency: inactive
[2]
  Potency: inactive
[3]
  Potency: 29.8 µM (active)
[4]
  Potency: inactive
[5]
  Potency: inactive
[6]
  Potency: inactive
[7]
  Potency: inactive
[8]
  Potency: 29.8 µM (active)
[9]
  Potency: 29.8 µM (active)
[10]
  Potency: inactive
[11]
  Potency: inactive
[12]
  Potency: 16.9 µM (active)
[13]
  Potency: inactive

## O=C1NC(=O)c2c1c(-c1ccccc1)cc1[nH]c3ccc(O)cc3c21
[1]
  Potency: inactive
[2]
  Potency: inactive
[14]
  Potency: inactive

## CC(C)N(CCC(=O)c1ccc2ccccc2c1)Cc1ccccc1
[1]
  Potency: inactive
[2]
  Potency: 19.9 µM (active)
[14]
  Potency: inactive

## COc1ccc(/C=C/c2nc(NCCCN(C)C)c3ccccc3n2)cc1
[1]
  Potency: inactive
[2]
  Potency: 23.7 µM (active)
[14]
  Potency: inactive

## COCCOc1cc2ncnc(Cl)c2cc1OCCOC
[1]
  Potency: inactive
[15]
  Potency: inactive
[14]
  Potency: inactive

## COC(=O)c1c(C)[nH]c(C)c1C(=O)c1ccccc1Cc1ccccc1
[1]
  Potency: inactive
[2]
  Potency: inactive
[15]
  Potency: inactive
[14]
  Potency: inactive

## Cn1cc(C(F)(F)F)nc1-c1ccc(OCC(O)CNCCOc2ccc(O)c(C(N)=O)c2)cc1 (stereo unspecified)
[1]
  Potency: inactive
[15]
  Potency: inactive
[14]
  Potency: inactive

## N=C(N)c1ccc(OCCCCCOc2ccc(C(=N)N)cc2)cc1 (tested in a mixture with another compound)
[1]
  Potency: inactive
[15]
  Potency: inactive
[14]
  Potency: inactive

## NC(=NCc1ccccc1)NC(=O)c1nc(Cl)c(N)nc1N
[1]
  Potency: inactive
[2]
  Potency: inactive
[14]
  Potency: inactive

## c1ccc(C(NCCNC(c2ccccc2)c2ccccc2)c2ccccc2)cc1
[1]
  Potency: inactive
[15]
  Potency: inactive
[14]
  Potency: inactive

## Clc1ccc2c(c1)N=C(N1CCNCC1)c1ccccc1N2
[1]
  Potency: inactive
[2]
  Potency: inactive
[14]
  Potency: inactive

## Nc1nc(OCC2CCCCC2)c2[nH]cnc2n1
[1]
  Potency: inactive
[2]
  Potency: inactive
[15]
  Potency: inactive
[14]
  Potency: inactive

## C[C@@]1(C2CCCC2)Cc2cc(OCC(=O)O)c(Cl)c(Cl)c2C1=O
[1]
  Potency: inactive
[15]
  Potency: inactive
[14]
  Potency: inactive

## O=C(CCc1ccncc1)NNC(=O)N1Cc2ccccc2Oc2ccc(Cl)cc21
[1]
  Potency: inactive
[15]
  Potency: inactive
[14]
  Potency: inactive

## CC(=O)/C=C1\C(=O)N(C)c2ccccc21
[1]
  Potency: inactive
[2]
  Potency: 28.7 µM (active)
[14]
  Potency: inactive

## Fc1ccc2[nH]c(CN3CCN(c4ccccn4)CC3)cc2c1
[1]
  Potency: inactive
[2]
  Potency: inactive
[15]
  Potency: inactive
[14]
  Potency: inactive

## c1ccc(C(NCc2cccnc2)(c2ccccc2)c2ccccc2)cc1
[1]
  Potency: inactive
[2]
  Potency: 24.6 µM (active)
[14]
  Potency: inactive

## Cc1cccc(C2CN(C)CCc3c2cc(O)c(O)c3Cl)c1 (stereo unspecified)
[1]
  Potency: inactive
[2]
  Potency: inactive
[14]
  Potency: inactive

## CCc1ccc2c(-c3cccc(Cl)c3)nc(=O)n(CC)c2n1
[1]
  Potency: inactive
[2]
  Potency: inactive
[15]
  Potency: inactive
[14]
  Potency: inactive

## COc1ccccc1N1CCN(CCN(C(=O)C2CCCCC2)c2ccccn2)CC1
[1]
  Potency: inactive
[15]
  Potency: inactive

## O=c1ccc2c(OCCCCc3ccccc3)c3ccoc3cc2o1
[1]
  Potency: inactive
[2]
  Potency: inactive
[15]
  Potency: inactive
[14]
  Potency: inactive

## COc1cccc2c1[C@@H]1CN(CCCCn3c(=O)[nH]c4c(sc5ncc(-c6ccccc6)nc54)c3=O)C[C@@H]1CO2
[1]
  Potency: inactive
[2]
  Potency: inactive
[14]
  Potency: inactive

## O=C(O)c1ccccc1Nc1cccc(OCc2ccc3ccccc3n2)c1
[1]
  Potency: inactive
[2]
  Potency: inactive
[15]
  Potency: inactive
[14]
  Potency: inactive

## O=C1C2C=CC=CC2=NC(=S)N1CCN1CCC(=C(c2ccc(F)cc2)c2ccc(F)cc2)CC1 (stereo unspecified)
[1]
  Potency: inactive
[2]
  Potency: 25.6 µM (active)
[14]
  Potency: inactive

## Nc1nc(N)c(N=O)c(OCC2CCCCC2)n1
[1]
  Potency: inactive
[2]
  Potency: inactive
[14]
  Potency: inactive

## Nc1c(S(=O)(=O)O)cc(Nc2ccc(Nc3nc(Cl)nc(Nc4ccc(S(=O)(=O)O)cc4)n3)c(S(=O)(=O)O)c2)c2c1C(=O)c1ccccc1C2=O
[1]
  Potency: inactive
[2]
  Potency: 18.8 µM (active)
[14]
  Potency: inactive

## CCN(CC)CCCCCCCCOC(=O)c1cc(OC)c(OC)c(OC)c1
[1]
  Potency: inactive
[2]
  Potency: inactive
[14]
  Potency: inactive

## O=C(O)c1ccccc1Nc1ccccc1
[1]
  Potency: inactive
[2]
  Potency: inactive
[15]
  Potency: inactive
[14]
  Potency: inactive

## CCCCN(CC)c1nc(C)nc2c1c(C)cn2-c1c(C)cc(C)cc1C
[1]
  Potency: inactive
[2]
  Potency: 12.8 µM (active)
[15]
  Potency: 16.8 µM (active)
[14]
  Potency: inactive

## CN1CCc2cccc3c2C1Cc1ccc(O)c(O)c1-3 (stereo unspecified)
[1]
  Potency: inactive
[2]
  Potency: 26.6 µM (active)
[14]
  Potency: inactive

## Nc1nc2ccc(Cl)cc2c2nc(-c3ccco3)nn12
[1]
  Potency: inactive
[2]
  Potency: inactive
[15]
  Potency: inactive
[14]
  Potency: inactive
